Several values for one entry are separate records, joined by “and”; a condition that tells them apart may be missing. Equal entries are not always repeated. The campaign covered roughly 350,000 compounds. About 31,000 (8.9%) were called active. Not shown: some 15% with an inconclusive outcome. The sample holds actives, similar compounds and a random draw of the others, so the mix is not that of the screen. The call rests on the fitted dose curve; in most records, active means well fitted inhibition curve with a large enough effect; inconclusive means small, poorly fitted or top-dose-only effect; inactive means no such curve, though single readings can be large or run the other way. Some structures have more than one record in an assay (separate samples or runs), and their calls can disagree.
The molecules below were run against Histone-lysine N-methyltransferase EHMT2 (Homo sapiens) (UniProt Q96KQ7) (assay: qHTS Assay for Inhibitors of Histone Lysine Methyltransferase G9a). Conditions: G9a H3K9 monomethylation, AlphaScreen, 2 h; series mostly up to 102 µM; activity, negative = inhibition: at the top concentration.
Histone-lysine N-methyltransferase EHMT2 (Homo sapiens), sequence (Q96KQ7 913-1193 limits assumed): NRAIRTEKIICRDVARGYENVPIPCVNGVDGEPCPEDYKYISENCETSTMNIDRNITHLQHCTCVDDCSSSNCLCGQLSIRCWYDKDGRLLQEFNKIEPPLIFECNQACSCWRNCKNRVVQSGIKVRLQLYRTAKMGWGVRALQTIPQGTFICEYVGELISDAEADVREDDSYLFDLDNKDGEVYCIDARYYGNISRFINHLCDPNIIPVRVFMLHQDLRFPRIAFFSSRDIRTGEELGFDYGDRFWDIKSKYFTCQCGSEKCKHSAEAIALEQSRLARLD
From the text: Methylated lysines, on the N-terminal tails of histone proteins serve as epigenetic markers to recruit factors that can then modify local chromatin structure to lead to functional consequences. G9a and other members of the SUV39 family of the SET domain-containing superfamily of histone lysine methyltransferases (HMT) have been identified to specifically methylate Lys9 of histone H3 (H3K9). G9a catalyzes the mono- and di-methylation of H3K9 in mammalian euchromatic regions, where the resulting H3K9me2 is indicative of transcriptional repression. […] The inhibition of G9a will result in transcriptional activation and work synergistically with DNA methyltransferase and histone deacetylase inhibitors, to kill cancer cells. This qHTS assay for identification of G9a inhibitors is a chemiluminescence based AlphaScreen (PerkinElmer). Methylation of biotinylated-histone peptide is measured through specific antibody-based detection, in conjunction with streptavidin-coated donor and anti-IgG antibody-coated acceptor beads. The method is particularly well suited for detection of inhibitors acting by the desired histone peptide competitive mechanism and is applicable to testing other HMTs. Although AlphaScreen has significant advantages with its utility in a variety of epigenetic target assays, the primary screening data provided in this deposition should be used with caution due to the prevalence of screening artifacts. An AlphaScreen counterscreen is highly recommended to be run against any putative actives to eliminate non specific artifacts. Alternatively, one can use other AlphaScreen assays in PubChem to filter out promiscuous hits. Quinn et al. A chemiluminescence-based method for identification of histone lysine methyltransferase inhibitors. Mol Biosyst 6(5): 782-8. 2010. PMID: 20567762 [2] Baell,Holloway. New substructure filters for removal of pan assay interference compounds (PAINS) from screening libraries and for their exclusion in bioassays. J Med Chem. 53(7):2719-40. 2010. PMID: 20131845 NIH Molecular Libraries Probe Production Network [MLPCN] NIH Chemical Genomics Center [NCGC] Structural Genomics Consortium (SGC) NIH Grant: 5U54 MH084681-02
To each well of a 1,536w plate, 2ul of HMT enzyme (final 20nM) were added, using a nanoliter dispenser. The G9a- and GLP-inhibitor BIX-01294 (CID: 25150857) are used as an intraplate control, with a 16-point titration in duplicate. A Kalypsys pin-tool transferred 23nl of library compound solution in DMSO to each well. Following a 15 min incubation of enzyme with compounds at room temperature, 1ul mixture of b-H3K9 peptide substrate (final 500nM) and SAM cofactor (final 20uM) were added. Reactions were allowed to proceed at room temperature for 2 hours. Methylated b-H3K9 peptide product was detected with 0.5 ug/mL rabbit polyclonal anti-monomethyl histone H3K9 antibody (Abcam Inc., Cambridge, MA) and 20 ug/mL each streptavidin-coated donor and anti-rabbit IgG acceptor AlphaScreen beads. Antibody and beads were added in a 1ul dispense, for a final volume of 4ul, and plates were incubated, protected from the light, for 10 min at room temperature. Microplates were then read on an EnVision multilabel plate reader using the 1,536 plate HTS AlphaScreen aperture (excitation time 80 ms, measurement time 240 ms).
`CC(=O)c1ccc(-c2ccc(Cn3c(C)nc4cc(N)c(C)nc43)cc2)cc1` was tested, and the Potency was 15.8 µM (active). For `NC(=O)Cn1cc(C(=O)c2ccccc2F)c2ccccc21`, the “activity, negative = inhibition” value was 24.1% (inactive). In the case of `O=C(NC(=S)N1C[C@H]2C[C@H](C1)c1cccc(=O)n1C2)c1ccc(F)cc1`, the Potency is reported as 35.5 µM (active). `CN(C)C(=O)NC(O)C(Cl)(Cl)Cl` (stereo unspecified) was tested, and the “activity, negative = inhibition” value was -0.62% (inactive). For `O=C(CCC(=O)N1C[C@H]2C[C@@H](C1)c1cccc(=O)n1C2)NCc1ccccc1C(F)(F)F`, the “activity, negative = inhibition” value was 12.2% [at 0.501 µM] (inactive). `CCCn1c(C(=O)c2ccccc2OC)nc2ccccc21` was tested, and the “activity, negative = inhibition” value was 1.61% (inactive). For `CCCCCCN=C(CC)c1c(O)n(CCCC)c(=O)[nH]c1=O`, the “activity, negative = inhibition” value was -24.6% [at 12.7 µM] (inactive). For `CN1CCN(/N=C/c2c[nH]c3ccccc23)CC1`, the “activity, negative = inhibition” value was -6.44% (inactive). With `CCCCCCCCc1[se]c2ccccc2c1Br` the “activity, negative = inhibition” value was 23.6% (inactive). With `Oc1cc2c(cc1CN1CCN(c3ccccc3)CC1)OCO2` the Potency was 10 µM (active). In the case of `COc1ccc(C(=O)C2CN(C)CC2C(=O)c2ccc(OC)cc2)cc1` (stereo unspecified), the “activity, negative = inhibition” value is reported as -1.6% [at 59 µM] (inactive). In the case of `c1ccc(N2CC[C@@]3(CCCNC3)C2)nc1`, the “activity, negative = inhibition” value is reported as -39.9% [at 12.7 µM] (inactive). In the case of `C[C@]12CC[C@H](O)C[C@@H]1CC[C@H]1[C@H]2CC[C@]2(C)C(=O)CC[C@@H]12`, the activity, negative = inhibition is reported as 13.5% [at 21.5 µM] (inactive) and 22.6% [at 21.5 µM] (inactive) and 16.7% [at 21.5 µM] (inactive). With `NC[C@H](O)c1ccc(O)cc1` the “activity, negative = inhibition” value was 24.2% [at 21.5 µM] (inactive). In the case of `O=c1[nH]c(=O)n(CCc2ccccc2)c(O)c1/C=N/N1CCOCC1`, the “activity, negative = inhibition” value is reported as 4.98% (inactive). For `CC(C)Nc1nc(Cl)nc(NC(C)C)n1`, the activity, negative = inhibition was -2.82% [at 59 µM] (inactive). For `CN(C)CC1CCCCC1=O` (stereo unspecified), the activity, negative = inhibition was -0.643% [at 59 µM] (inactive). In the case of `COC(=O)CN1C(=O)C2(C(C(=O)OC)=C(N)Oc3ccccc32)C2=C1CC(C)(C)CC2=O` (stereo unspecified), the “activity, negative = inhibition” value is reported as 17.5% [at 59 µM] (inactive). In the case of `O=C(Cc1ccccc1)N1CCN(C2CCCCCC2)CC1`, the Potency is reported as 31.6 µM (active). In the case of `CCCCCCCCCCCCCC(=O)O[C@@H]1[C@@H](C)[C@@]2(O)[C@@H](C=C(CO)C[C@]3(O)C(=O)C(C)=C[C@@H]23)[C@@H]2C(C)(C)[C@]12OC(C)=O`, the “activity, negative = inhibition” value is reported as 8.77% [at 59 µM] (inactive). With `c1ccc(Cc2nn3c(Cn4cnc5ccccc54)nnc3s2)cc1` the Potency was 3.16 µM (active). In the case of `O=C1C2(Cl)C3(Cl)C4(Cl)C(Cl)(Cl)C5(Cl)C3(Cl)C1(Cl)C5(Cl)C24Cl` (stereo unspecified), the activity, negative = inhibition is reported as -1.92% [at 0.501 µM] (inactive). `COc1ccccc1CN1CCN(C(=O)Cc2ccccc2)CC1` was tested, and the Potency was 17.8 µM (active). `Cc1nc2ccc(N3CCN(C)CC3)cc2nc1C` was tested, and the activity, negative = inhibition was “inactive”. For `COC(=O)C1=C(c2ccc(F)cc2OCc2ccccc2)C[C@@H]2CC[C@H]1N2C(=O)NCc1ccc(Cl)cc1`, the activity, negative = inhibition was 8.03% [at 2.33 µM] (inactive). With `O=C(CCCn1c(=O)[nH]c2cc(Cl)ccc2c1=O)N1CCC2(CC1)OCCO2` the “activity, negative = inhibition” value was -2.1% (inactive). With `O=C(Nc1cccc2ccccc12)N1CCC2(CC1)OCCO2` the Potency was 50.1 µM (active). With `CC[N+]1(CCOC(=O)C(O)(c2ccccc2)c2ccccc2)CCCCC1` the activity, negative = inhibition was -33.9% [at 12.7 µM] (inactive). For `O=C(N/N=C/c1c(O)n(Cc2ccccc2)c(=O)[nH]c1=O)c1ccccc1`, the activity, negative = inhibition was -11.3% [at 59 µM] (inactive). With `COCc1cc(OC(=O)N(C)C)nc(-c2ccc(C)c(Cl)c2)n1` the “activity, negative = inhibition” value was 64.1% (inactive). In the case of `CC(=NCC1CCCO1)c1c(O)n(-c2ccccc2)c(=O)[nH]c1=O` (stereo unspecified), the “activity, negative = inhibition” value is reported as 13.8% (inactive). With `O=C1NC(=O)N(CCc2ccc(F)cc2)C(=O)/C1=C/C=C/c1ccccc1` the Potency was 70.8 µM (active). In the case of `COC(=O)C(O)(c1ccc(NC(=O)c2ccco2)c(OC)c1)C(F)(F)F` (stereo unspecified), the “activity, negative = inhibition” value is reported as -1.81% (inactive). `O=C(NC(c1ccc(Cl)cc1)P(=O)(Oc1ccccc1)Oc1ccccc1)OCc1ccccc1` (stereo unspecified) was tested, and the “activity, negative = inhibition” value was 7.99% [at 59 µM] (inactive). In the case of `Cc1ncsc1CCCl`, the Potency is reported as “inactive and 23.8 µM (active)”. With `Cc1ccccc1NC(=O)COC(=O)c1cc(C)n(C2CC2)c1C` the activity, negative = inhibition was -5.25% [at 59 µM] (inactive). For `c1cncc(CNCCc2c[nH]c3ccccc23)c1`, the “activity, negative = inhibition” value was 13.1% (inactive). `CC(=NCc1ccc2c(c1)OCO2)c1c(O)[nH]c(=O)[nH]c1=O` was tested, and the activity, negative = inhibition was -21.4% [at 12.7 µM] (inactive). For `O=[N+]([O-])c1ccc(C2C3C(c4ccccc4)=NC4(CCCCC4)N32)cc1` (stereo unspecified), the “activity, negative = inhibition” value was -20.1% (inactive). For `Cc1cccc(NC(=O)OC2CN3CCC2CC3)c1` (stereo unspecified), the “activity, negative = inhibition” value was -11.9% (inactive). In the case of `CC1CCCCN1Cc1cccnc1` (stereo unspecified), the Potency is reported as 6.31 µM (active). In the case of `CN(c1ccccc1)c1ccc([N+](=O)[O-])c2nonc12`, the Potency is reported as 15.8 µM (active). In the case of `C[C@]12CC[C@H](O)C[C@H]1CC[C@@H]1C2CC[C@]2(C)[C@@H](C3=CC(=O)OC3)[C@@H](O)C[C@]12O` (stereo partly specified), the activity, negative = inhibition is reported as -8.99% [at 2.33 µM] (inactive). With `Cc1cc(C)cc(NC(=S)NC2CC3CCCC(C2)N3Cc2cccs2)c1` (stereo unspecified) the activity, negative = inhibition was -45.2% [at 59 µM] (inactive). With `CNCC[C@H](Oc1ccc(C(F)(F)F)cc1)c1ccccc1` the activity, negative = inhibition was 4.7% [at 21.5 µM] (inactive) and 32.2% [at 12.7 µM] (inactive). With `COc1cc(-n2c(=S)[nH]c3ccc(C)cc3c2=O)c(Cl)cc1Cl` the activity, negative = inhibition was 20.4% [at 12.7 µM] (inactive).

Reference: PubChem BioAssay AID504332 (National Center for Advancing Translational Sciences (NCATS), 2011)
Further: nearly all actives have a fitted effect of over 75% in size.
On the % scale 0 is the no-effect control and ±100 the full control effect; potency means the concentration at half of the fitted maximal effect.
